Screens (PubChem BioAssay)
Compounds with a hit are over-represented: about 28% of the library has one in this group of screens.
CYP2C19 inh: blockers of cytochrome P450 2C19 activity – biochemical, luminescence, ADME assay, primary screen; P33261; CYP2C19 Supersomes, luciferin-H EGE luminescence, 30 min; inhibition, % at 5 µM; 21% of 96,000 active;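 active = CYP2C19 inhibition above a set limit at 5 µM in the primary screen, cut at about 50% in these data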;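 also: plate controls were negative control wells for no effect and 2.5 mM tranylcypromine positive control for full effect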
Target sequence (P33261 whole entry, looked up): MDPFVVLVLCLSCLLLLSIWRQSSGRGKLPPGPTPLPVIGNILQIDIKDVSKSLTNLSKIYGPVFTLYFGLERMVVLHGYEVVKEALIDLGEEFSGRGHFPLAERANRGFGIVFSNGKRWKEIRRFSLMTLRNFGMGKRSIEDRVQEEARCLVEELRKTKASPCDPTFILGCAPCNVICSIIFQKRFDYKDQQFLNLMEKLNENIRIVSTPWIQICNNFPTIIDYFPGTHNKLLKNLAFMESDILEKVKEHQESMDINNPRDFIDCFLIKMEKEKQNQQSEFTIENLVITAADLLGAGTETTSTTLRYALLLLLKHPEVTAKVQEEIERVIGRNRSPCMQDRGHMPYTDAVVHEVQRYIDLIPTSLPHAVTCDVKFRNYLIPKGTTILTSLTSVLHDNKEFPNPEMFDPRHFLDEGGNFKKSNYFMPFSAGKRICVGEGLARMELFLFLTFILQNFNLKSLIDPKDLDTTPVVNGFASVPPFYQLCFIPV
Pyk2 oligo antag: antagonists of Pyk2 self-association, primary screen, Q293 cells, FERM NanoBiT luminescence, HTS; hits give low values; z-score (the deposit names both 25 µM and 10 µM); 0.83% of 99,000 active;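 active = Z-score of -3 or lower, scaled per plate to the spread of control and sample wells; inactive = z-score above -3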;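 also: negative z-score means lost luminescence so less FERM oligomerization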
CYP2C19 activ: human CYP2C19 activators, primary screen, biochemical, luminescence; Cytochrome P450 2C19 (Homo sapiens), P33261; recombinant CYP2C19, luciferin-H EGE luminescence; hits give high values; 0 = fully inhibited enzyme, 1 = untreated enzyme; activation factor at 5 µM; 96,000 tested, under 10 active; AID 1025, 2008;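 active = activation factor of at least 2 at 5 µM in the primary screen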;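 also: 0 = wells with 2.5 mM tranylcypromine and 1 = vehicle-only wells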
CYP2C9 activ: human CYP2C9 activators, primary screen, biochemical, luminescence | Cytochrome P450 2C9 (Homo sapiens), P11712 | recombinant CYP2C9, luciferin-H conversion; hits give high values; factor 1 = untreated enzyme, 0 = blocked | activation factor at 5 µM | 1.4% of 96,000 active;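 active = activation factor of 2 or more for CYP2C9 at a 5 µM dose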;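 also: 0 = sulfaphenazole-blocked wells and 1 = vehicle-only wells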
CYP2C9 inhib: blockers of cytochrome P450 2C9 activity – biochemical, luminescence, ADME assay, primary screen | inhibition, % at 5 µM | CYP2C9 Supersomes, luciferin-H conversion | AID 777, 2007 | 20% of 96,000 active | P11712;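 active = blocking of liver enzyme CYP2C9 beyond about 50% at 5 µM, limit read from the data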
* = called active by the depositor; . = no result shown.

SMILES	CYP2C19 inh	Pyk2 oligo antag	CYP2C19 activ	CYP2C9 activ	CYP2C9 inhib
O=C1C2C(c3ccccc3)C=CC(c3ccccc3)C2C(=O)N1C1CCCCC1 (stereo unspecified)	-18	-0.52	1.2	0.2	80*
Brc1ccccc1-c1nnc2sc(Cc3ccccc3)nn12	95*	-1.8	0	0.4	62*
O=C(NC1CCCCC1)C(c1ccccc1)N1CCCC1 (stereo unspecified)	71*	0.02	0.3	1.1	-9
O=C(Nc1ccc(S(=O)(=O)N2CCc3ccccc3C2)cc1)C1CCCO1 (stereo unspecified)	12	2.3	0.9	0.9	13
CCOC(=O)C(CC)n1cnc2c(oc3ccccc32)c1=O (stereo unspecified)	14	0.21	0.9	0.8	20
COC(=O)c1ccc(NC(=O)CCN2CCN(Cc3ccccc3)CC2)cc1	.	0.6	.	.	.
CCOC(=O)c1cc(CC)sc1NC(=O)Cc1ccsc1	3	0.08	1	0.9	14
COc1ccc(Cl)cc1N(CC(=O)Nc1ccccc1SC)S(C)(=O)=O	92*	-0.86	0.1	0.1	86*
COc1ccc(NC(=O)CN2C(=O)CC(C)(C)S(=O)(=O)c3ccccc32)cc1	26	.	0.7	0.7	25
O=C(Cc1ccc(Br)cc1)N1CCN(c2ccc(F)cc2)CC1	97*	0.11	0	0.2	76*
O=C(Nc1ccccc1C(=O)N1CCCC1)c1cccc(S(=O)(=O)N2CCCCC2)c1	-2	-1.2	1	0.8	18
O=C(NC1=NCCS1)C1CC(=O)N(c2ccc(F)cc2)C1 (stereo unspecified)	12	0.06	0.9	0.8	20
CCCN1CCC(N2CCN(c3cccc(C(F)(F)F)c3)CC2)CC1	0	0.32	1	1.1	-8
C=CCNC(=O)c1ccccc1NC(=O)c1ccc(Cl)c(S(=O)(=O)Nc2ccccc2)c1	62*	-3.8*	0.4	0.4	62*
Cc1nn2c(=O)cc(COC(=O)c3ccc(S(=O)(=O)N4CCCCC4)cc3)nc2s1	9	0.08	0.9	0.6	38
Cn1c(=O)c2c(-c3ccccc3)n(N3CCOCC3)cc2n(C)c1=O	-3	0.05	1	0.4	55*
O=C(NCc1nnc2n1CCCCC2)c1ccc(Cl)cc1Cl	-2	0.32	1	1.4	-38
O=C(NCCc1c[nH]c2ccccc12)c1ccc(-n2cnnn2)cc1	53*	-0.02	0.5	3.1*	-211
Cc1cccc(NC(=O)C2(C)CC3c4ccccc4C2c2ccccc23)c1 (stereo unspecified)	-2	0.54	1	0.9	14
COC(=O)C1C(=O)C2=C(CC1C)NC(C)=C(C(=O)OCc1ccc(OC)cc1)C2c1ccc(C)o1 (stereo unspecified)	61*	1.8	0.4	0.2	80*
Cn1c(=O)c2c(nc(OCc3ccc4c(c3)OCO4)n2Cc2ccccc2Cl)n(C)c1=O	56*	-0.05	0.4	0.9	10
COc1ccccc1N1CCN(CC(O)COc2ccc3c(c2)CCC3)CC1 (stereo unspecified)	4	0.88	1	1.3	-34
CCOC(=O)CSc1nc2ccccc2c(=O)n1CCC(=O)NCCc1ccc(OC)c(OC)c1	60*	0.69	0.4	0.3	65*
CCOc1ccc2nc(NS(=O)(=O)c3ccc4c(c3)n(C)c(=O)n4C)sc2c1	44	0.91	0.6	0	98*
O=C1C2CCCN2C(c2ccc(F)c(F)c2)N1c1cccc(Cl)c1 (stereo unspecified)	50*	.	0.5	0.6	41
SMILES	CYP2C19 inh	Pyk2 oligo antag	CYP2C19 activ	CYP2C9 activ	CYP2C9 inhib
Cc1ccc(S(=O)(=O)N(CC(O)CN2CCOCC2)c2cc(Cl)ccc2Cl)cc1 (stereo unspecified)	54*	2	0.5	0.8	18
COc1cc(C(=O)Nc2ccc(Br)cc2C(=O)c2cc(OC)c(OC)c(OC)c2)cc(OC)c1OC	68*	1.3	0.3	0.1	93*
Cc1sc2ncnc(N3CCCCC3C)c2c1C (stereo unspecified)	79*	0.18	0.2	0.5	47
Cc1ccc(-n2c(SCC(=O)Nc3ccc4cn[nH]c4c3)nnc2-c2ccco2)cc1	10	-0.9	0.9	0.5	46
Cc1ccc(-c2nnc(SCC#CCOC(=O)c3ccco3)o2)cc1	89*	0.95	0.1	0.1	89*
CCn1c(=O)cc(SCC(=O)N2CCCCC2)c2ccccc21	7	3	0.9	1.8	-78
COc1ccc(-c2noc(CCCC(=O)NCCc3ccccc3)n2)cc1OC	47	0.74	0.5	0.5	48
Cc1ccc(-c2noc(CCC(=O)NCCCN3CCN(c4ccc(F)cc4)CC3)n2)cc1	57*	2.3	0.4	0.3	70*
Cc1ccccc1OCCSc1nnc(-c2ccncc2)n1C	97*	-0.04	0	0.1	86*
C#CC1(O)CC(C)NCC1(C)CCC#N (stereo unspecified)	-8	1.5	1.1	1	-1
COCCSc1nnc(NC(=O)C2CCCCC2)s1	26	0.01	0.7	0.8	24
CCOc1ccc(CC(=O)Nc2c(C(=O)Nc3ccccc3)oc3ccccc23)cc1OCC	48	0.12	0.5	0.6	40
COc1cccc(-c2nnc3n2N=C(c2cc(OC)ccc2OC)CS3)c1	72*	-1.8	0.3	0.4	57*
COc1cccc(C(O)c2nc3ccccc3n2C(C)C)c1 (stereo unspecified)	91*	-0.47	0.1	0.8	23
COc1ccc(S(=O)(=O)NCCc2csc(C)n2)cc1C	74*	-0.36	0.3	1.2	-24
C=CCNC(=O)C1CC(=O)N(c2ccc(OCC(=O)Nc3cccc(OC)c3)cc2)C1 (stereo unspecified)	19	0.43	0.8	0.4	56*
Cc1cccc2cc(CN(C(=O)c3cnccn3)C3CCCCC3)c(Cl)nc12	34	-2.4	0.7	0.7	34
COc1ccc(-c2nc3ncccn3c2Nc2ccc3c(c2)OCCO3)cc1	-17	-0.31	1.2	1.1	-7
N#CCCn1cc(/C=N/O)c(-c2ccc(Cl)cc2)n1	36	-3.5*	0.6	1	-5
Cc1ccc(S(=O)(=O)Nc2ccccc2C(N)=O)cc1	23	-0.11	0.8	2.1*	-109
O=C(CSc1nnc(NC2CCCCC2)s1)Nc1ccc(N2CCOCC2)cc1	-2	-1.7	1	0.8	18
Cc1ccc(-n2c(C)cc(C(=O)COC(=O)c3c(C)noc3C)c2C)cc1	10	-1.1	0.9	0.8	20
COC(=O)C1=C(C)NC(C)=C(C(=O)OC)C1C(=O)OCC(=O)N1c2ccccc2CC1C (stereo unspecified)	86*	-0.4	0.1	0.1	93*
COc1cc2c(cc1O)CCN(C(=O)c1ccco1)C2C (stereo unspecified)	65*	-1	0.3	0.5	47
CCn1c(SCC(=O)Nc2ccc(NC(=O)c3ccco3)cc2)nnc1-c1cccs1	.	-0.23	.	.	.
O=C(NCc1cccnc1)/C(=C/c1ccco1)NC(=O)c1ccccc1	12	-0.41	0.9	1	3
